# From PubChem BioAssay (EPA / NIEHS)
# Records with an inconclusive call do not appear. The source made the active and inactive calls. The calls were made as follows, unless noted: active = hit-call score of the fitted dose curve at least 0.9, where 1 is the maximum; inconclusive = response in the unintended direction; inactive = score below 0.9.
# Key:
# [1] = TOX21_p53_BLA_p2_viability: Viability Assessment in the Tox21 HCT-116 p53 Agonism Beta-lactamase Assay, Phase 2 (AID 2283591);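 also: actives lower the ATP signal meaning cytotoxicity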
# In short: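 HCT-116 p53-bla cells (4000/well) rested 5 h at 37C, then received compounds in DMSO (217-fold dilution) for 16 h at 37C, 5% CO2. After the CCF4 read, CellTiter-Glo was added; ATP luminescence was read after 30 min at room temperature.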
# [2] = target: Cellular tumor antigen p53 (Homo sapiens) (UniProt P04637); assay: TOX21_p53_BLA_p2_ratio: Tox21 HCT-116 p53 Agonism Beta-lactamase Assay, Ratio, Phase 2 (AID 2283592)
# Chain of Cellular tumor antigen p53 (Homo sapiens) (P04637 whole entry, looked up): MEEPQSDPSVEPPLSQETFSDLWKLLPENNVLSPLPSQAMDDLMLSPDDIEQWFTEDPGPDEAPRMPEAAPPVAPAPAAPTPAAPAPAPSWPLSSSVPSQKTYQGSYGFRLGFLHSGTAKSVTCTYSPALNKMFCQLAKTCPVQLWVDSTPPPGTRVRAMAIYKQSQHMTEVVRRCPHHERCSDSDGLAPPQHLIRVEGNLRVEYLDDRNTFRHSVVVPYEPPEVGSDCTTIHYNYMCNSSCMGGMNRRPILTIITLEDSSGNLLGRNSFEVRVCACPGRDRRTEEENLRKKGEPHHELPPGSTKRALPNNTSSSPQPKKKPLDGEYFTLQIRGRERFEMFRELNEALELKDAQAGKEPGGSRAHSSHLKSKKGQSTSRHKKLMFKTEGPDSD
# In short: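 DMSO-normalized, positive-direction endpoint derived from the 460 nm/530 nm FRET ratio in HCT116 p53 beta-lactamase reporter cells exposed 16 h at 37C and loaded with CCF4-AM for 2 h.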
# [3] = TOX21_p53_BLA_p3_viability: Viability Assessment in the Tox21 HCT-116 p53 Agonism Beta-lactamase Assay, Phase 3 (AID 2283593);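 also: cells exposed to compound for 16 h before reading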
# In short: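 HCT-116 cells (4000/well) rested 5 h at 37C, then got DMSO compounds by pin tool (217-fold dilution) for 16 h at 37C, 5% CO2. After the bla read, CellTiter-Glo was added and luminescence read at 30 min, room temperature.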
# [4] = target: Cellular tumor antigen p53 (Homo sapiens) (UniProt P04637); assay: TOX21_p53_BLA_p3_ratio: Tox21 HCT-116 p53 Agonism Beta-lactamase Assay, Ratio, Phase 3 (AID 2283596)
# In short: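 Cells were seeded at 4000/well, rested 5 h at 37C, then dosed with DMSO compound solutions (217-fold dilution) for 16 h. CCF4-AM substrate was loaded for 2 h at room temperature, and the 460/530 nm emission ratio was fitted for gain of signal versus DMSO.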
# [5] = TOX21_p53_BLA_p4_viability: Viability Assessment in the Tox21 HCT-116 p53 Agonism Beta-lactamase Assay, Phase 4 (AID 2283597);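 also: hits lower the luminescence signal meaning cytotoxicity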
# In short: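 In this multiplexed secondary endpoint, HCT116 cells (4000 per well, compound at 5 h, 16 h treatment) received CellTiter-Glo after the beta-lactamase read. Luminescence after 30 min RT reflects ATP, and falling signal marks cytotoxicity.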
# [6] = TOX21_p53_BLA_p5_viability: Viability Assessment in the Tox21 HCT-116 p53 Agonism Beta-lactamase Assay, Phase 5 (AID 2283600)
# In short: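 Here cell health was gauged by ATP levels in wells holding 4000 cells, each treated 16 h with DMSO-delivered compounds at 217-fold dilution; reduced luminescence marked toxicity.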
# [7] = target: Cellular tumor antigen p53 (Homo sapiens) (UniProt P04637); assay: TOX21_p53_BLA_p4_ratio: Tox21 HCT-116 p53 Agonism Beta-lactamase Assay, Ratio, Phase 4 (AID 2283601)
# In short: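 HCT116 cells carrying an inducible beta-lactamase reporter were plated at 4000 cells/well, rested 5 h, then exposed to compounds in DMSO (217-fold dilution) for 16 h at 37C. CCF4-AM substrate was loaded 2 h at room temperature; 460/530 nm emission ratio scored gain-of-signal versus DMSO.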
# PGR (gene 5241) [8] = target: PGR (gene 5241) (UniProt P06401); assay: TOX21_PR_BLA_Followup_Antagonist_ratio: Tox21 HEK293 Progesterone Receptor (PR) Antagonism Beta-lactamase Follow-Up Assay, Ratio (AID 2283934);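 also: PR-UAS-bla HEK293T cells stimulated with 1 nM R5020 agonist for 16 hr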
# Chain of PGR (gene 5241) (P06401 whole entry, looked up): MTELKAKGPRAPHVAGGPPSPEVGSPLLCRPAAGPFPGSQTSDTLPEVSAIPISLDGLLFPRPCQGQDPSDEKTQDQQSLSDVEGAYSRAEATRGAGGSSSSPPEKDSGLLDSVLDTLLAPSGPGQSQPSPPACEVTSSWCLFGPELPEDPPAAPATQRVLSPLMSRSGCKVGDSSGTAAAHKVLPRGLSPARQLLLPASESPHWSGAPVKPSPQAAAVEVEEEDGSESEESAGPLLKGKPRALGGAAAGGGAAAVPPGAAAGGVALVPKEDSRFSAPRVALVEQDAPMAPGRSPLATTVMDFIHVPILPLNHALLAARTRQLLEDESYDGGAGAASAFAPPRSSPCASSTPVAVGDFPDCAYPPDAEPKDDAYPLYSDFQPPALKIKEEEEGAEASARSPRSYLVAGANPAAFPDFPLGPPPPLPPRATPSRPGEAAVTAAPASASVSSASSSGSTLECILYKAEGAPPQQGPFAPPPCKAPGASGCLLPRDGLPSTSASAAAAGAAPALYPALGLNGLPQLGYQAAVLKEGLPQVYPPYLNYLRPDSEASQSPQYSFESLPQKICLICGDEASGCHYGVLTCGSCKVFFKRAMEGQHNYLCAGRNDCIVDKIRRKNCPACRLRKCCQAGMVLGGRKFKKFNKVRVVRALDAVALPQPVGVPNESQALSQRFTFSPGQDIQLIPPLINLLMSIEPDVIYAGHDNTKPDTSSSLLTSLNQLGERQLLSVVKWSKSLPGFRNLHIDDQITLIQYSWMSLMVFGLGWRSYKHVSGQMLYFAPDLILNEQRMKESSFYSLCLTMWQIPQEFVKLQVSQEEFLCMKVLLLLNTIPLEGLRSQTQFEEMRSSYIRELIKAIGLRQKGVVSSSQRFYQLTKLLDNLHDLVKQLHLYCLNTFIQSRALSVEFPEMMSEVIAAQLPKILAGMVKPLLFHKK
# In short: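 Readout is the blue/green (ch2/ch1) substrate cleavage ratio after 2 hours at room temperature, following 16 hr co-treatment of PR-bla HEK293T cells with compound and 1nM promegestone. Multiplexed CellTiter-Glo viability flags cytotoxicity; DMSO baseline.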
# [9] = TOX21_PR_BLA_Followup_Agonist_viability: Viability Assessment in the Tox21 HEK293 Progesterone Receptor (PR) Agonism Beta-lactamase Follow-Up Assay (AID 2283935);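 also: signal loss means lower viability so actives are cytotoxic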
# In short: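 Run multiplexed with the beta-lactamase FRET read, this endpoint measures ATP by CellTiter-Glo luminescence (30 min, room temperature). PR-UAS-bla HEK293T cells received compound 6 hr after plating and were then incubated 16 hr at 37C in 2% stripped serum.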
# [10] = TOX21_PR_BLA_Followup_Antagonist_viability: Viability Assessment in the Tox21 HEK293 Progesterone Receptor (PR) Antagonism Beta-lactamase Follow-Up Assay (AID 2283936);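 also: cells exposed to compound with R5020 agonist for 16 h; hits lower the luminescence signal meaning cytotoxicity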
# In short: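 PR-UAS-bla HEK293T cells in medium with 2% charcoal-stripped FBS were treated with compounds plus R5020 for 16 hr at 37C. After the beta-lactamase read, CellTiter-Glo was added to the same wells and luminescence read after 30 min at room temperature.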
# PGR (gene 5241) [11] = target: PGR (gene 5241) (UniProt P06401); assay: TOX21_PR_LUC_Followup_Antagonist: Tox21 HEK293 Progesterone Receptor (PR) Antagonism Luciferase Follow-Up Assay (AID 2283938);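 also: curve fitted upward as signal gain over DMSO baseline despite antagonist label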
# In short: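 Luciferase reporter in HEK293-PR-A-luc cells: 16 h compound treatment at 37C, ONE-Glo luminescence detection, DMSO as negative control and baseline.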
# [12] = TOX21_PR_LUC_Followup_Antagonist_viability: Viability Assessment in the Tox21 HEK293 Progesterone Receptor (PR) Antagonism Luciferase Follow-Up Assay (AID 2283940)
# In short: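 Viability counter-readout: cellular ATP measured by luciferase luminescence after 16 h compound exposure at 37C of HEK293-PR-A-luc cells, which had been cultured in charcoal-stripped serum and seeded 5 h beforehand.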
# [13] = CCTE_Harrill_HTTr_Viability_MCF7: CCTE's 6-hour Cell Viability Assessment for the High-Throughput Transcriptomics (HTTr) Platform, in MCF-7 cells cultured in DMEM + 10% fetal bovine serum, Harrill Lab (AID 2284010; active = hit-call score of the fitted dose curve at least 0.9, where 1 is the maximum; inactive = score below 0.9)
# In short: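 Propidium iodide exclusion, imaged by high-content analysis, gauged viability after a six-hour exposure across eight concentrations. Cells were MCF-7 grown in DMEM with 10% fetal bovine serum; fits run in both directions against DMSO.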
# [14] = CCTE_Harrill_HTTr_Apoptosis_MCF7: CCTE's 6-hour Apoptosis Assessment for the High-Throughput Transcriptomics (HTTr) Platform, in MCF-7 cells cultured in DMEM + 10% fetal bovine serum, Harrill Lab (AID 2284011; active = hit-call score of the fitted dose curve at least 0.9, where 1 is the maximum; inactive = score below 0.9)
# In short: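 Apoptosis in MCF-7 cells grown in DMEM with 10% fetal bovine serum was scored after a six hour exposure by high content imaging of caspase-3/7 activation (CellEvent Caspase 3/7 Green), with DMSO serving as negative control and baseline.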
# [15] = CCTE_Harrill_HTTr_CellCount_MCF7: CCTE's Cell Proliferation Assessment for the High-Throughput Transcriptomics (HTTr) Platform, Harrill Lab (AID 2284012);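 also: cells exposed to compound for six hours; intended direction is loss of nuclei count meaning fewer cells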
# In short: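 Cell count from high-content imaging of Hoechst-labeled nuclei serves as viability/growth readout. Chemicals were applied to MCF-7 cells in eight concentrations for six hours, with fitting in both directions relative to DMSO.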
# [16] = target: Thyroid hormone receptor alpha (Rattus norvegicus) + Thyroid hormone receptor beta (Rattus norvegicus) (UniProt P18113+P63059); assay: TOX21_TR_LUC_GH3_Agonist_Followup: Tox21 GH3 Thyroid Hormone Receptor Agonism Luciferase Follow-Up Assay (AID 2283939)
# Chain of Thyroid hormone receptor alpha (Rattus norvegicus) + Thyroid hormone receptor beta (Rattus norvegicus) (P63059 whole entry, looked up): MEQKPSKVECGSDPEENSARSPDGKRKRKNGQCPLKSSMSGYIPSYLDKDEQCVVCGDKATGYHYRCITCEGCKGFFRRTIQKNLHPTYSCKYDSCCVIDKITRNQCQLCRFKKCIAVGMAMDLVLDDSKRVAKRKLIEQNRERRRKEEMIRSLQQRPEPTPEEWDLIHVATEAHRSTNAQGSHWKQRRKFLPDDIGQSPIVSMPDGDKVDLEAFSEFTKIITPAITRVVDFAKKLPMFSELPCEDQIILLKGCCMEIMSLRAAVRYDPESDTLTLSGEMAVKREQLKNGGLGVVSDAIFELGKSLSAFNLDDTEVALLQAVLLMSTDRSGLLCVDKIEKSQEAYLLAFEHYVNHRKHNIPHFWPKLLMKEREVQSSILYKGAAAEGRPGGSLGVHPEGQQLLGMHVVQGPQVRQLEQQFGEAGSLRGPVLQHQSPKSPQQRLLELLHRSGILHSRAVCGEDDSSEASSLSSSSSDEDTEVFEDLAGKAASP
# Chain of Thyroid hormone receptor alpha (Rattus norvegicus) + Thyroid hormone receptor beta (Rattus norvegicus) (P18113 whole entry, looked up): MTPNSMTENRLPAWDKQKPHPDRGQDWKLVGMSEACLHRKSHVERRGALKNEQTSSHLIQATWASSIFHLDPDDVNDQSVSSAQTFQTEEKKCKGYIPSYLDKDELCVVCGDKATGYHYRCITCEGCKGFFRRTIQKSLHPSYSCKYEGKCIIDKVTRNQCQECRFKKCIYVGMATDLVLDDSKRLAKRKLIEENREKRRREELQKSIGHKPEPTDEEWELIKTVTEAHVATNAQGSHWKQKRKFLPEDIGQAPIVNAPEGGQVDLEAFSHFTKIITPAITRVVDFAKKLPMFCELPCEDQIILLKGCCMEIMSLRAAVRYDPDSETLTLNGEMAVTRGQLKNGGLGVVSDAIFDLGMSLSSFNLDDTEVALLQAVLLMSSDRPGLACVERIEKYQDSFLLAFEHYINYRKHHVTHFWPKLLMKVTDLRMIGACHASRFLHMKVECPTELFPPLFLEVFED
# In short: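 Agonist-mode confirmatory run: 15 concentrations (5 nM to 92 uM final) on GH3 rat pituitary cells, 24 h at 37C/5% CO2, T3 as positive control. Luminescence read with ONE-Glo after 30 min.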
# THRA (gene 7067) = THRA (gene 7067) (UniProt P10827); assay: TOX21_TRA_COA_Agonist_Followup_ratio: Tox21 Thyroid Hormone Receptor alpha Agonism through Coactivator Recruitment Follow-Up Assay, Ratio (AID 2283948; active = hit-call score of the fitted dose curve at least 0.9, where 1 is the maximum; inactive = score below 0.9)
# Chain of THRA (gene 7067) (P10827 whole entry, looked up, the tested form may be a part): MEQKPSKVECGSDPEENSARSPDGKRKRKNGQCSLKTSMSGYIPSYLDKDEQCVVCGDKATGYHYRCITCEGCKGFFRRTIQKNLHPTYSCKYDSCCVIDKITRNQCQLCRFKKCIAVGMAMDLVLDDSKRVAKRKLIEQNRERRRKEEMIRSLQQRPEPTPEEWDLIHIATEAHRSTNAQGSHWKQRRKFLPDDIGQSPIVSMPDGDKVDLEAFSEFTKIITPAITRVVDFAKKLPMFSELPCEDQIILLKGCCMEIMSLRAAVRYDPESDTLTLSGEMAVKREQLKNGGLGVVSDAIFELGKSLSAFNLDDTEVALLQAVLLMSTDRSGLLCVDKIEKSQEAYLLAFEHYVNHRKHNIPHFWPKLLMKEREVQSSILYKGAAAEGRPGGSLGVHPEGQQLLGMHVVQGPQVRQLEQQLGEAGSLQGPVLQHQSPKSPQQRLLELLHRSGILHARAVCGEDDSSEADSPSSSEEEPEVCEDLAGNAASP
# In short: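 Agonist-mode biochemical TR-FRET with TRα LBD and SRC-2 coactivator peptide; activity expressed as percent of T3 response over DMSO baseline.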
# THRB (gene 7068) [17] = target: THRB (gene 7068) (UniProt P10828); assay: TOX21_TRB_BLA_Agonist_Followup_ratio: Tox21 Thyroid Hormone Receptor beta Agonism Beta-lactamase (BLA) Follow-Up Assay, Ratio (AID 2283954)
# Chain of THRB (gene 7068) (P10828 whole entry, looked up, the tested form may be a part): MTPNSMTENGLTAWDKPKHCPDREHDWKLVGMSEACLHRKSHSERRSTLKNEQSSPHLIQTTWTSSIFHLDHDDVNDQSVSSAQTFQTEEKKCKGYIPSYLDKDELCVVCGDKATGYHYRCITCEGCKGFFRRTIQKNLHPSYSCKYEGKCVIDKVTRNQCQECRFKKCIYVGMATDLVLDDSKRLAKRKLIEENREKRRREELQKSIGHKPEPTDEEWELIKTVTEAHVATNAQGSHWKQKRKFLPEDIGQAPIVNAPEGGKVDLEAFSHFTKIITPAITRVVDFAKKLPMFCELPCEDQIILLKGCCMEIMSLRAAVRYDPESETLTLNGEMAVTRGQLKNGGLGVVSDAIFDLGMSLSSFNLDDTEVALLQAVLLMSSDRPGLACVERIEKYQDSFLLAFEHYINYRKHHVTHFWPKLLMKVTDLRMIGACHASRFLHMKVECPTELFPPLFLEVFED
# In short: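 Agonist mode: compounds (11-point, triplicate) incubated 18 h with HEK293T cells carrying GAL4-DBD/human TRβ-LBD and UAS-β-lactamase. Blue/green (460/530 nm) FRET ratio read after 2 h CCF4-AM loading; CellTiter-Glo viability run in the same plates.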
# THRB (gene 7068) [18] = target: THRB (gene 7068) (UniProt P10828); assay: TOX21_TRB_COA_Agonist_Followup_ratio: Tox21 Thyroid Hormone Receptor beta Agonism through Coactivator Recruitment Follow-Up Assay, Ratio (AID 2283963; active = hit-call score of the fitted dose curve at least 0.9, where 1 is the maximum; inactive = score below 0.9)
# In short: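 Cell-free TR-FRET coactivator recruitment: GST-tagged TRβ LBD (5.0 nM) with 0.10% BSA incubated with compound, then fluorescein-SRC-2 peptide (200 nM) and Tb-anti-GST antibody (2 nM) added. 520:495 nm ratio normalized to DMSO (0%) and T3 (100%).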
# [19] = target: Retinoic acid receptor RXR-alpha (Homo sapiens) (UniProt P19793); assay: TOX21_TR_RXR_BLA_Agonist_Followup_ratio: Tox21 Thyroid Hormone Receptor beta Retinoid X Receptor alpha (RXRa) Agonism Beta-lactamase (BLA) Follow-Up Assay, Ratio (AID 2283968)
# Chain of Retinoic acid receptor RXR-alpha (Homo sapiens) (P19793 whole entry, looked up): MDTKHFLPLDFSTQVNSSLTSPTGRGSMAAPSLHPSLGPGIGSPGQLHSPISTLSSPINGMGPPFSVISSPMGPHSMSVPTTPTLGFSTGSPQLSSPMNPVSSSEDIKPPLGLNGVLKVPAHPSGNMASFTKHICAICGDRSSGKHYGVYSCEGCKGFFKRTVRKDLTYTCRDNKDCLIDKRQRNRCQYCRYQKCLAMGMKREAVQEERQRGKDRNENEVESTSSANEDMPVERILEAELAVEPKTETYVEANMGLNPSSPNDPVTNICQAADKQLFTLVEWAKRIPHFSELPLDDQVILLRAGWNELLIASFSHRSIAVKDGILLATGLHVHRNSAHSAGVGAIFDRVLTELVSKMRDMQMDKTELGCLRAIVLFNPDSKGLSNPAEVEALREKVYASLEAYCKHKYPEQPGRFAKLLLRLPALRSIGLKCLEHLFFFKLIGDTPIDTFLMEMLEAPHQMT
# In short: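 Agonist mode: compounds given to RXRa-bla HEK293T cells at 11 concentrations, triplicate, 16 h at 37C/5% CO2. Readout is the 460:530 nm blue/green ratio after 2 h substrate loading at room temperature; DMSO baseline, 9-cis retinoic acid control.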
# [20] = TOX21_TR_RXR_BLA_Agonist_Followup_viability: Viability Assessment in the Tox21 Thyroid Hormone Receptor beta Retinoid X Receptor alpha (RXRa) Agonism Beta-lactamase (BLA) Follow-Up Assay (AID 2283970)
# In short: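 CellTiter-Glo ATP luciferase read-out of cell viability, multiplexed with the beta-lactamase reporter run. RXRa-bla HEK293T cells in charcoal-stripped serum medium were exposed 16 h at 37C; data fitted both directions relative to DMSO.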
# [21] = TOX21_PR_LUC_Followup_Agonist_viability: Viability Assessment in the Tox21 HEK293 Progesterone Receptor (PR) Agonism Luciferase Follow-Up Assay (AID 2283941);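 also: loss of signal means cytotoxicity so actives lower viability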
# In short: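 Cytotoxicity counter-readout in the PR-A luciferase reporter line HEK293, with 16 h compound exposure at 37C after cells were cultured in charcoal-stripped serum. Cellular ATP quantified by CellTiter-Glo luminescence.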
smiles,measurement,setting,value
N#C/C(=C1/SC[C@@H](c2ccc(Cl)cc2Cl)S1)n1ccnc1,outcome,[1],inactive
same,outcome,[2],inactive
same,outcome,[3],inactive
same,outcome,[4],inactive
same,outcome,[5],inactive
same,outcome,[6],inactive
same,outcome,[7],inactive
same,AC50,PGR (gene 5241) [8],33 µM (active)
same,outcome,[9],inactive
same,outcome,[10],inactive
same,outcome,PGR (gene 5241) [11],inactive
same,outcome,[12],inactive
CCn1cc(C(=O)O)c(=O)c2cc3c(cc21)OCO3,outcome,[1],inactive
same,outcome,[2],inactive
same,outcome,[3],inactive
same,outcome,[4],inactive
same,outcome,[5],inactive
same,outcome,[6],inactive
same,outcome,[7],inactive
same,outcome,[13],inactive
same,outcome,[14],inactive
same,outcome,[15],inactive
CSCC[C@H](NC(=O)[C@H](Cc1ccc(OS(=O)(=O)O)cc1)NC(=O)[C@@H](N)CC(=O)O)C(=O)NCC(=O)N[C@@H](Cc1c[nH]c2ccccc12)C(=O)N[C@@H](CCSC)C(=O)N[C@@H](CC(=O)O)C(=O)N[C@@H](Cc1ccccc1)C(N)=O,outcome,[1],inactive
same,outcome,[2],inactive
same,outcome,[3],inactive
same,outcome,[4],inactive
same,outcome,[5],inactive
same,outcome,[6],inactive
same,outcome,[7],inactive
same,outcome,[16],inactive
same,outcome,THRA (gene 7067),inactive
same,outcome,THRB (gene 7068) [17],inactive
same,outcome,THRB (gene 7068) [18],inactive
same,outcome,[19],inactive
same,outcome,[20],inactive
CN(C1CCCCC1)S(=O)(=O)c1ccccc1N,outcome,[1],inactive
same,outcome,[2],inactive
same,outcome,[3],inactive
same,outcome,[4],inactive
same,outcome,[5],inactive
same,outcome,[6],inactive
same,outcome,[7],inactive
same,AC50,PGR (gene 5241) [8],25.7 µM (active)
same,outcome,[9],inactive
same,outcome,[10],inactive
same,AC50,PGR (gene 5241) [11],24.2 µM (active)
same,outcome,[12],inactive
same,outcome,[21],inactive
COc1ccccc1/C=C/C=O,outcome,[1],inactive
same,outcome,[2],inactive
same,outcome,[3],inactive
same,outcome,[4],inactive
same,outcome,[5],inactive
same,outcome,[6],inactive
same,outcome,[7],inactive
CC(=O)OC(C)OC(=O)C(C)c1ccc(-c2ccccc2)c(F)c1 (configuration not stated),outcome,[1],inactive
same,outcome,[2],inactive
same,outcome,[3],inactive
same,outcome,[4],inactive
same,outcome,[5],inactive
same,outcome,[6],inactive
same,outcome,[7],inactive
